Shown are actives, neighbours in structure and some others; about 20% of the full set was active somewhere.
HCMV antiviral: inhibitors of human cytomegalovirus; HFF cells, HCMV-luciferase reporter, 72 h; active compounds read low; activity change, negative = inhibition, % at 57.5 µM; hit rate 4.5% among 410,000; AID 1259415; in the data active = activity change below about -60%; inconclusive = no clear call, values can overlap the other calls; inactive = above about -39%; also: % is scaled to controls: 0 for no effect and ±100 for the full control effect
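Human foreskin fibroblasts infected with luciferase-reporter HCMV at MOI 1 PFU/cell, compounds at two doses. Luciferase measured 72 h post infection; normalized to buffer-only basal and Salinomycin (10uM) controls.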
Shiga toxin inh: inhibitors of Shiga toxin in Vero cells | inhibition, % at 38.7 µM | Vero cells, Shiga toxin protein synthesis inhibition reporter | hit rate 9.2% among 290,000; in the data active = inhibition mostly above about 28%, no sharp cut-off; inactive = mostly below about 43%; also: 0% is about no effect
Cycloheximide cs: counter-screen hit for Shiga toxin inhibitors, cycloheximide; cell reporter, cycloheximide protein synthesis inhibition counterscreen; max response, %; hit rate 12% among 300,000; in the data active = max response mostly above about 13%, no sharp cut-off; inactive = mostly below about 14%; also: read at 38.3 µM for the half of the compounds with a filed dose; 0% is about no effect
Pf growth 48h: inhibits P. falciparum growth in the first generation, 48 h; Potency, µM (doses to about 28.7 µM), inactives show at the highest dose activity change, negative = inhibition, actives largely listed as inhibitors; hit rate 5.9% among 310,000; P. falciparum luciferase growth in erythrocytes, 48 h; also: potency is read from the fitted curve at half-maximal effect; % is scaled to controls: 0 for no effect and ±100 for the full control effect
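In quantitative HTS format, infected erythrocytes bearing luciferase-reporter parasites were treated for a single generation at 37 C. Luminescence after adding detection reagent served as the growth measure.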
Pf growth 96h: inhibits malaria parasite growth, 96 h | P. falciparum luciferase reporter growth, 96 h | Potency, µM (doses to about 28.7 µM), without a hit: at the highest dose activity change, negative = inhibition, usual class: inhibitors | hit rate 6.9% among 320,000; also: potency is read from the fitted curve at half-maximal effect; % is scaled to controls: 0 for no effect and ±100 for the full control effect
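Plates of compound plus infected erythrocytes (2% hematocrit, 0.05% parasitemia final) incubate 96 hours, 37 C, 5% CO2. Detection reagent added; reduced luminescence from the parasites' luciferase reporter flags inhibition.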
* hit, by the source's call; i = inactive; ? = inconclusive; nt = no result shown; + = active, no number; ! = not confirmed by another sample; [ ] = remark or other dose. Unless noted, calls follow the shape of the dose curve; as a rule, active = well fitted inhibition curve with a large enough effect; inconclusive = small, poorly fitted or top-dose-only effect, or another doubt; inactive = no such curve, though single readings can be large or run the other way.

SMILES	HCMV antiviral	Shiga toxin inh	Cycloheximide cs	Pf growth 48h	Pf growth 96h
Cc1ccn2cc(-c3cccc(NC(=O)C(C)C)c3)nc2c1	45.4	34.6	22.5*	21.6%	21.0%
CCN(CC)C(=S)SCC(=O)Nc1nc(=O)c2ccccc2s1	46.8	22.3	17.9*	33.3%	54.8%
CC1CCCCN1S(=O)(=O)c1ccc(C(=O)Nc2nnc(-c3ccccc3Cl)o2)cc1 (stereo not given)	?	-7.3	-2.4	nt	3.9%
Cc1csc(SCC(=O)NC(=O)C2CCCCC2)n1	26.9	20.8	-1.7	i	3.0%
C=CCn1c(P(=O)(O)c2ccccc2)nc2ccccc21	34.2	14.7	-1.0	99.4%	?
CCN1CCN(c2ncc3c(n2)CCN(Cc2sccc2C)C3)CC1	-8.9	nt	nt	nt	nt
C=CCn1c2ccccc2c(=O)c2cc(C#CC3(O)CCCCC3)ccc21	20.2	54.9*	43.7*	141.7%	?
COc1ccc(-c2noc(Cc3ccccc3OC)n2)cc1	-20.7	44.5	22.7	12.8%	13.1µM*
Cn1c2ccccc2c2cc(C(=O)N3CCOCC3)sc21	1.5	94.2	21.2*	47.5%	49.5%
Cc1ccc(CSc2nn3c(=O)c(C)nnc3s2)cc1	9.1	-4.7	-6.1	8.28µM*	?
CCc1ccc(NC(=O)N(CCOC)C2CCN(C(C)=O)CC2)cc1	-11.1	-1.5	9.6	-6.3%	nt
Cc1cc(NC(=O)CCC(=O)N(CC(=O)NC2CCCC2)c2ccc(C(C)C)cc2)no1	-32.0	-7.8	-3.2	?	?
O=c1cc(N2CCCCC2)c(-c2ccccc2)nn1Cc1ccc(Cl)cc1Cl	-23.8	7.8	6.0	2.08µM*	?
CCC1CCc2sc(C(=O)NCc3ccccn3)cc2C1 (stereo not given)	16.7	60.7*	36.7*	-15.5%	?
Fc1ccc(NC(=S)Nc2ccc3nccnc3c2)cc1	-28.6	49.4	38.3*	19.8%	38.5%
Cc1noc(C)c1S(=O)(=O)N1CCC(C(=O)N2CCN(c3ccccc3Cl)CC2)CC1	-2.1	-7.7	1.6	?	?
O=C(NC1CCCC1)c1cc2cc(Br)ccc2o1	18.8	92.5*	51.3*	44.9%	-18.2%
Cc1nn(C)cc1/C=N/NC(=S)Nc1ccccc1	20.7	174.8*	71.1*	11.6%	-144.1%
CC(NCc1ccc2c(c1)OCO2)C(=O)NC1CCCc2ccccc21 (stereo not given)	20.8	-33.6	-3.4	-6.5%	nt
COc1ccccc1N1CCN(C2CCN(S(=O)(=O)c3ccc4ccccc4c3)CC2)CC1	?	44.1	-1.8	13.1µM*	?
Cc1ccc(C)c(NC(=O)c2nc(S(=O)(=O)Cc3ccc(F)cc3)ncc2Cl)c1	-100.3*	nt	nt	nt	nt
Cc1ccc(-c2cnc(C(O)c3c(C)cccc3C)[nH]2)cc1 (stereo not given)	-31.3	nt	nt	nt	nt
CC(C)(C)NC(=O)C1CCC(CNc2c(N3CCCCC3)c(=O)c2=O)CC1 (stereo not given)	-12.2	-7.3	-2.0	-5.1%	-7.7%
O=C(Nc1ccc(S(=O)(=O)NC2=NCCCCC2)cc1)c1cc(F)c(F)cc1Cl	-2.6	nt	nt	?	-12.1%
CC(C)C[C@H]1CNC(=O)C(=O)N1C[C@@H]1CCCN1C[C@H](Cc1ccccc1)N1C[C@H](Cc2ccccc2)N(CC2CCCCC2)C(=O)C1=O	-10.5	nt	nt	nt	nt
SMILES	HCMV antiviral	Shiga toxin inh	Cycloheximide cs	Pf growth 48h	Pf growth 96h
CCC(CC)C(=O)NCc1ccc(OC)cc1	?	-2.7	-1.8	17.8%	8.6%
CN(C)S(=O)(=O)c1ccc(C(=O)NCCSc2ccccc2)cc1	66.0	151.0*	48.1*	82.0%	nt
CCOC(=O)N1CCN(C(=O)c2cc(COc3ccc(F)cc3F)on2)CC1	17.4	87.9*	49.3*	5.4%	?
Cc1ccc(C)c(CSc2nnc([C@@H]3CCCN3)o2)c1	-9.8	3.9	-2.9	3.3%	5.7%
CCc1ccc(NC(=S)N2CCN(C)CC2)cc1	2.1	61.1	24.6*	61.2%	-3.5%
O=C(c1ccc(F)cc1F)N1CCCc2ccccc21	-31.0	-10.4	-0.5	-8.4%	26.2%
CCCCN(C)CCNC(=O)c1ccc2c(c1)NC(=O)CN2	2.1	nt	nt	nt	nt
Cc1csc(NC(=O)c2cc(C)oc2C)n1	71.2	73.7*	27.6*	47.7%	182.5%
CCOC1=C2CN(S(=O)(=O)c3ccc(C)cc3)[C@@H](c3cccs3)C[C@H]2[C@H]2C(=O)N(c3ccccc3)C(=O)[C@H]2C1	-12.7	nt	nt	nt	nt
COC(=O)c1ccc(NC(=O)C(=O)c2c[nH]c3ccccc23)cc1	128.0	2.1	0.5	46.0%	128.0%
O=C(c1ccc(Br)o1)N1CCCc2ccccc21	20.6	4.1	-2.2	9.4%	-5.7%
CN1CCN(c2ccc(-c3ccc4ccccc4n3)cc2)CC1	-92.1*	-12.6	1.4	-45.5%	i[5.75 µM]
Cc1ccc(CNC(=O)CCC2CCCN(Cc3cc4ccccc4o3)C2)o1 (stereo not given)	16.3	-5.5	-1.6	-12.5%	-11.0%
O=C(c1ccc(Br)o1)N1CCN(c2ccccn2)CC1	-7.7	14.8	8.7	-27.0%	2.2%
O=C1OC(c2ccccc2)/C(=C(/O)c2ccccc2)C1=O (stereo not given)	10.6	101.4*	39.3*	nt	38.9%
Cc1ccc(CN2CCSc3ccc(C(=O)N4CCOCC4)cc32)cc1	nt	-2.5	-0.6	?	-2.1%
CCC(C)NC(=O)c1cccc(OCc2c(C)noc2C)c1 (stereo not given)	13.4	1.1	1.1	1.6%	5.3%
CCc1c(C)sc2c1CCN(C(=O)Nc1ccccc1C(F)(F)F)C2c1ccccc1 (stereo not given)	-20.6	nt	nt	nt	nt
O=C(COC(=O)c1cccc(Br)c1)Nc1ccc2[nH]c(=O)[nH]c2c1	-7.0	nt	nt	-0.2%	-4.6%
O=C(NCC1CCCO1)c1cc2ccccc2oc1=O (stereo not given)	-20.6	95.8*	36.8*	56.7%	-12.9%
c1ccc(-c2cnnc(N3CCCCC3)n2)cc1	-7.4	112.3*	32.9*	?	?
CC(=O)c1ccc(Nc2nc(C(C)N)cs2)cc1 (stereo not given)	70.7	nt	nt	nt	nt
CN(C)c1cc[n+](CC(=O)Nc2ccc(OC(F)F)cc2)cc1	-65.1*	2.9	-0.7	2.33µM*	0.465µM*
COc1ccc(/C=N/Nc2ccccc2C(=O)O)cc1Cn1cc([N+](=O)[O-])cn1	0.0	56.1*	45.6*	?	7.5%
Cc1cccc(C(=O)Nc2cccc(Br)c2)c1[N+](=O)[O-]	27.3	6.9	9.3*	5.0%	44.0%
CCOC(=O)c1cccn1C1C(=O)N(Cc2ccc(OC)cc2)c2ccc(OC)cc21 (stereo not given)	-5.6	nt	nt	nt	nt
CCN(CC)C(=O)Nc1cnc2ccccc2c1	42.0	48.4	17.8*	50.1%	2.33µM*

Bioassay records as filed in PubChem.
